Results filed as inconclusive are left out. Unmarked numbers belong to inactive results. Calls of active or inactive are those of the source. The call rests on the fitted dose curve; in most records, active means well fitted inhibition curve with a large enough effect; inconclusive means small, poorly fitted or top-dose-only effect; inactive means flat fitted curve, though single readings scatter.
On the % scale 0 is the no-effect control and ±100 the full control effect; potency means the concentration at half of the fitted maximal effect.

In the experiment the test system is KB-3-1. Briefly: Cytotoxic Profiling of Annotated Libraries Using Quantitative High-Throughput Screening (AID 1296008). Further: nearly all actives have a fitted effect of over 60% in size. The settings on record: Five cell lines viability, CellTiter-Glo ATP luminescence, 48-72 h; max response: hits give low values. An outline of the steps:
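Compounds were pin-transferred onto cells and incubated 48 or 72 hr at 37 degree Celsius, 95% humidity. CellTiter-Glo was added, plates sat 10 min at room temperature, then ATP-coupled luminescence was imaged as the viability read-out.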
(In ATP-based viability assays light output follows the ATP content of the culture.)
Consider `CC(=O)O[C@@H]1[C@H](O)[C@@H](O[C@@H]2O[C@@H](C)[C@H](O[C@@H]3OC[C@@H](O)[C@H](O[C@@H]4OC[C@@H](O)[C@H](O)[C@H]4O)[C@H]3O)[C@@H](O[C@@H]3O[C@H](CO)[C@@H](O)[C@H](O)[C@H]3O)[C@H]2O)[C@H](OC(=O)[C@]23CCC(C)(C)C[C@H]2C2=CCC4[C@@]5(C)CC[C@H](O[C@@H]6O[C@H](C(=O)O)[C@@H](O)[C@H](O[C@@H]7OC[C@@H](O)[C@H](O)[C@H]7O)[C@H]6O[C@@H]6O[C@H](CO)[C@H](O)[C@H](O)[C@H]6O)[C@@](C)(C=O)C5CC[C@@]4(C)[C@]2(C)CC3)O[C@@H]1C` (stereo not given in full), for which the max response is -1.2%.

With `O=C(Nc1ccc(S(=O)(=O)C(F)(F)F)cc1)C1=CCN(c2ncccc2C(F)(F)F)CC1`, the Potency is 23100 nM (active).

For `COc1ccc(-c2ccc3c(N4CCOCC4)nc(N4CC(C)OC(C)C4)nc3n2)cc1CO` (stereo not given), the Potency was 1640 nM (active).

As for `Cc1cccc(C)c1OCc1cc(C(=O)N2CCC(c3ccncc3)CC2)no1`, the Potency was 8200 nM (active).

With `NCc1ccc(Nc2ncc(F)c(Nc3ccccc3)n2)cc1`, the Potency is 8200 nM (active).

For the compound `CN(C)c1nc(NC2CCC(NC(=O)c3ccc(F)c(F)c3)CC2)nc2ccccc12` (stereo not given), the Potency was 23100 nM (active).

Consider `CC(=O)OC12COC1CC(O)C1(C)C(=O)C(O)C3=C(C)C(OC(=O)C(O)C(NC(=O)OC(C)(C)C)c4ccccc4)CC(O)(C(OC(=O)c4ccccc4)C21)C3(C)C` (stereo not given), for which the Potency is 1.8 nM (active).

On to `CC(C)[C@@](C)(O)[C@@H]1CN(c2nc(-c3[nH]nc4ncccc34)c(F)cc2Cl)CCN1`, for which the Potency was 20600 nM (active).

In the case of `C[C@@]1(O)[C@H](O)[C@@H](CO)O[C@H]1n1ccc(N)nc1=O`, the call was inactive.

On to `C[C@@H]1C[C@H]2O[C@@H]2/C=C\C=C\C(=O)Cc2c(Cl)c(O)cc(O)c2C(=O)O1`, for which the Potency is 1100 nM (active).

On to `COc1ccc(-c2cnc(-c3cccc4c3-c3ccccc3C4=O)o2)cc1`, for which the Potency was 70.9 nM (active).

Consider `N=c1nc2n(cc1F)C1OC(CO)C(O)C1O2` (stereo not given), for which the max response is -7.19%.

On to `c1cn2cc(-c3ccc4cn[nH]c4c3)nc(Nc3ccc(N4CCOCC4)cc3)c2n1`, for which the max response is 3.1%.

Turning to `C#CC[C@H](c1nc2cc(Cl)ccc2c(=O)n1Nc1ccccc1)N(CCCN)C(=O)c1cccc(Cl)c1F`, the Potency is 920 nM (active).

On to `Cc1cc(C)c(Nc2ccnc(Nc3ccc(C#N)cc3)n2)c(C)c1`, for which the Potency was 20600 nM (active).

Take `CCCC(=O)O[C@@H]1[C@@H]2[C@@H](OC(C)=O)[C@]3(C)C(=O)[C@H]4[C@@H](OC(C)=O)C(C)(C)C[C@H]4[C@]3(C)C(=O)[C@@]2(OC(C)=O)C[C@@H]1C`: the max response is 8.81%.

Turning to `O=C(c1ccc(/C=C/c2n[nH]c3ccccc23)cc1)N1CCNCC1`, the Potency is 5800 nM (active).

Regarding `COC1=CC(=O)CC(C)C12Oc1cc(OC)cc(O)c1C2=O` (stereo not given), the result was inactive.

With `CCCC(=O)NCCc1csc(-c2ccc(Cl)cc2)n1`, the max response was -24.2%.

As to `O=C(/C=C/c1ccccc1)OC[C@]12O[C@H]1[C@@H](O)[C@@H]1C=CO[C@@H](O[C@@H]3O[C@H](CO)[C@@H](O)[C@H](O)[C@H]3O)[C@@H]12`, the outcome was inactive.

Turning to `Cc1nc(Nc2n[nH]c3c2CN(C(=O)NC(CN(C)C)c2ccccc2)C3(C)C)c2sccc2n1` (stereo not given), the Potency is 1840 nM (active).

With `C[C@H]1C(=O)N2c3ccccc3[C@@]3(O)C[C@@H]4C(=O)N[C@](C)(c5nc6ccccc6c(=O)n54)N1[C@@H]23`, the outcome was inactive.

Turning to `O=C(O)/C=C/c1ccc(-c2ccc(O)c(C34CC5CC(CC(C5)C3)C4)c2)cc1`, the Potency was 2060 nM (active).

Turning to `CC1=C(C(=O)O[C@@H]2O[C@H](COC3OCC(O)C(O)C3O)[C@@H](O)[C@H](O)[C@H]2O)C(C)(C)CCC1` (stereo not given in full), the max response was -5.04%.

Consider `C=C1C(=O)O[C@@H]2C/C(C)=C\C(=O)/C=C(\C)[C@@H](OC(=O)/C(C)=C\C)[C@H](O)[C@@H]12`, for which the Potency was 11400 nM (active).

For the compound `O=C(c1cc2c(cc1F)OC(c1ccc(F)cc1)(c1ccc(Cl)cc1Cl)O2)N1CCOCC1` (stereo not given), the Potency was 13000 nM (active).

`C/C=C/C=C/C=C/C(=O)OC1C=C(C=O)C(O)(C(=O)O)C2(C)CCCC(C)(C)C12` (stereo not given): the max response was 7.06%.

For `CO[C@H]1C[C@@H]2CC[C@@H](C)[C@@](O)(O2)C(=O)C(=O)N2CCCC[C@H]2C(=O)O[C@H]([C@H](C)C[C@@H]2CC[C@@H](OP(C)(C)=O)[C@H](OC)C2)CC(=O)[C@H](C)/C=C(\C)[C@@H](O)[C@@H](OC)C(=O)[C@H](C)C[C@H](C)/C=C/C=C/C=C/1C`, the max response is 3.84%.

`Cc1cc(-c2cc(O)ccc2Cl)cc2nnc(Nc3ccc(OCCN4CCCC4)cc3)nc12`: the Potency was 4610 nM (active).

For `NC(=O)c1csc(C2OC(CO)C(O)C2O)n1` (stereo not given), the outcome was inactive.

As to `Cc1ccc(S(=O)(=O)Nc2ccccc2N2CCCCC2)s1`, the max response is -18.9%.

As to `COc1cc(C(=O)NC2CCN(C)CC2)c(F)cc1Nc1ncc2c(n1)N(C1CCCC1)CC(F)(F)C(=O)N2C`, the Potency is 10.3 nM (active).

For `C/C=C/c1ccc(O[C@@H]2O[C@H](CO)[C@@H](O)[C@H](O)[C@H]2O)c(OC)c1`, the max response was -6.82%.

In the case of `Cc1c[nH]c2nccc(Oc3c(F)cc(Nc4cc(Cl)nc(N)n4)cc3F)c12`, the Potency was 1460 nM (active).

Consider `CC(C)C(CO)Nc1nc(Nc2cc(N)cc(Cl)c2)c2ncn(C(C)C)c2n1` (stereo not given), for which the Potency was 10300 nM (active).

As to `CC(Oc1cc(-n2cnc3ccc(CN4CCN(C)CC4)cc32)sc1C(N)=O)c1ccccc1C(F)(F)F` (stereo not given), the Potency was 651 nM (active).

With `C=CC(C)(C)c1[nH]c2cc3c(cc2c1CC1NC(=O)C2=CCCN2C1=O)C=CC(C)(C)O3` (stereo not given), the outcome was inactive.

With `CC(=O)O[C@H]1C(=O)[C@@]2(C)[C@H]([C@H](OC(=O)c3ccccc3)[C@]3(O)C[C@H](OC(=O)[C@H](O)[C@@H](NC(=O)c4ccccc4)c4ccccc4)C(C)=C1C3(C)C)[C@]1(OC(C)=O)CO[C@@H]1C[C@@H]2O`, the Potency is 9.8 nM (active).

Consider `C[C@@H]1N[C@H]2N(C1=O)c1ccccc1[C@@]2(O)C[C@@H]1C(=O)N[C@@H](C)c2nc3ccccc3c(=O)n21`, for which the compound was called inactive.

With `C[C@@H](Oc1cc(-n2cnc3ccc(OC4CCN(C)CC4)cc32)sc1C(N)=O)c1ccccc1C(F)(F)F`, the Potency was 9.2 nM (active).

These data come from PubChem BioAssay (NCATS).
